Luciferase reporter transactivation data for five compounds are collected here from the supplement of paper PMC11402862.

The test system of this experiment is PPARgamma LBD (GAL4 fusion). The experiment in a line: luciferase reporter transactivation, fold of solvent control; higher = stronger receptor activation. To be noted: HEK293T, exposure time: 24 h. As to the method:
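HEK293T cells were transiently transfected with a GAL4-DBD fused to the ligand-binding domain of a human nuclear receptor (PPARα, PPARγ, PPARδ, FXR, LXRα, PXR, RARα or CAR), the GAL4-(UAS)5-TK firefly luciferase reporter and a Renilla luciferase normalisation plasmid. Cells were exposed to compound for 24 h in 0.5% DMSO. Firefly/Renilla luciferase was expressed as fold of the solvent control (=1). Values are the mean of 2-3 biological replicates; receptor agonists were used as positive controls.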
For orientation: A reporter such as luciferase makes a cellular process visible.

For `OCCC(F)(F)C(F)(F)C(F)(F)C(F)(F)C(F)(F)C(F)(F)F` [6:2 fluorotelomer alcohol], the luciferase reporter transactivation runs as follows: (concentration: 1 µM) 1.1; (concentration: 5 µM) 1; (concentration: 10 µM) 0.973; (concentration: 25 µM) 1.1; (concentration: 50 µM) 1.09; (concentration: 100 µM) 0.563. Besides, the luciferase reporter transactivation by setting is: (concentration: 250 µM) 1.25; (concentration: 500 µM) 1.1.
As to `O=S(=O)(O)CCC(F)(F)C(F)(F)C(F)(F)C(F)(F)C(F)(F)C(F)(F)F` [6:2 fluorotelomer sulfonic acid], the luciferase reporter transactivation reads like this: (concentration: 1 µM) 1.45; (concentration: 5 µM) 1.66; (concentration: 10 µM) 1.6; (concentration: 25 µM) 1.57; (concentration: 50 µM) 1.9; (concentration: 100 µM) 2.81.
On to `O=C(O)C(F)(F)C(F)(F)C(F)(F)C(F)(F)F` [perfluoropentanoic acid], for which the luciferase reporter transactivation runs as follows: (concentration: 1 µM) 1.01; (concentration: 5 µM) 1.01; (concentration: 10 µM) 0.918; (concentration: 25 µM) 0.953; (concentration: 50 µM) 0.925; (concentration: 100 µM) 0.858. For the same compound, the luciferase reporter transactivation runs as follows: (concentration: 250 µM) 0.947; (concentration: 500 µM) 1.11.
`O=S(=O)(O)CCC(F)(F)C(F)(F)C(F)(F)C(F)(F)C(F)(F)C(F)(F)C(F)(F)C(F)(F)F` [8:2 fluorotelomer sulfonic acid]: the luciferase reporter transactivation amounted to 0.851 (concentration: 1 µM); 0.861 (concentration: 5 µM); 0.922 (concentration: 10 µM); 0.905 (concentration: 25 µM); 1.04 (concentration: 50 µM); 1.31 (concentration: 100 µM). In addition, the luciferase reporter transactivation was determined as 1.04 (concentration: 250 µM) and 0.846 (concentration: 500 µM).
The compound `Cc1c(C)c2c(c(C)c1O)CCC(C)(COc1ccc(CC3SC(=O)NC3=O)cc1)O2` (stereo unspecified) [troglitazone] returned a luciferase reporter transactivation (concentration: 10 µM) of 27.7.
